Growth data for eight molecules are collected here from PubChem BioAssay (NCI).

Each structure is given as a SMILES string. The panel holds about 83,000 compounds, 20% with a hit somewhere; the sample as a whole holds those more often.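 Note: values are percent growth. 100 is the growth of untreated cells, values between 100 and 0 indicate rising inhibition; between -100 and 0 indicates cell death.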 Unmarked numbers belong to inactive results. Activity calls are given as the source filed them. The calls were made as follows: active = growth percent below 10; inactive = the rest.

What all share (assay): NCI-60 one-dose screen, 48 h (100 = growth as untreated, 0 = no growth, -100 = all killed)
Holding throughout (details): 10 µM unless noted

Experiment [1] concerns NCI-H23 lung.
For experiment [2], the system named is NCI-H226 lung.
For experiment [3], the system named is NCI-H322M lung.
Experiment [4] concerns HOP-62 NSCLC.
Experiment [5] has as its system NCI-H460 lung.
The subject of experiment [6] is HOP-92 NSCLC.
Experiment [7] has as its system NCI-H522 lung.
The subject of experiment [8] is A549/ATCC NSCLC.
Experiment [9] relates to 786-0 renal.
Experiment [10] has as its system COLO 205 colon.
Experiment [11] deals with DU-145 prostate.
In experiment [12] the test system is K-562 leukemia.
Experiment [13] has as its system MALME-3M melanoma.
Experiment [14] deals with MDA-MB-231 breast.
The subject of experiment [15] is RXF 393 renal.
Experiment [16] concerns SF-268 CNS.
In experiment [17] the test system is SF-295 CNS.
The subject of experiment [18] is SF-539 CNS.
For experiment [19], the system named is UACC-257 melanoma.
The subject of experiment [20] is M14 melanoma.

In the case of `CCN(CC)c1ccc(/C=N/NC(=O)c2ccc(Nc3ccnc(C(F)(F)F)c3)cc2)c(O)c1`, the growth in experiment [1] was 31%; in experiment [2], -3.5% (active); in experiment [3] it was 15.3%; in experiment [4] it was 25.6%; in experiment [5] it was -4.66% (active); in [6], 42.4%. Besides, the growth was 49.7% in [7]; 33.4% in experiment [8]; -16.2% (active) in experiment [9]; -18% (active) in experiment [10]; 30.6% in experiment [11]; 87.2% in experiment [12]. Besides, the growth was 14.4% in experiment [13]; 24.4% in experiment [14]; -0.93% (active) in experiment [15]; 18.5% in [16]; 7.62% (active) in experiment [17]; -46.4% (active) in experiment [18]. The growth in experiment [19] was 49%; in [20] it was 19.3%.
As for `O=C1CC2C=CCN2C=C1NC(=O)C1CCCCC1` (stereo not given), the growth in experiment [1] is 97.4%; in [2] it was 104%; in [3], 100%; in experiment [4], 102%; in [5], 112%; in [6] it was 115%. Besides, the growth was 89.7% in experiment [7]; 97.5% in [8]; 99.5% in experiment [9]; 105% in [10]; 98.9% in [11]; 99.9% in experiment [12]. Also, the growth in experiment [13] was 78%; in experiment [14] it was 108%; in [15], 104%; in [16], 95.5%; in [17], 98.5%; in [18] it was 98.4%. In addition, the growth in [19] is 97.8%; in [20], 114%.
In the case of `CCOC(=O)/C=C/c1c(C)[nH]c(=O)[nH]c1=O`, the growth in experiment [1] is 81.2%; in experiment [2], 98.6%; in [3], 136%; in experiment [4], 93.7%; in experiment [5], 51.7%; in experiment [6], 114%. In addition, the growth in experiment [7] was 59.6%; in experiment [8] it was 97.2%; in experiment [9], 114%; in experiment [10], 92.6%; in experiment [11] it was 21%; in experiment [12] it was 101%. The growth is 172% in experiment [13]; 93.1% in experiment [14]; 89.3% in [15]; 96% in [16]; 76.5% in experiment [17]; 98.9% in [18]. In addition, the growth in [19] is 109%; in [20], 97.5%.
In the case of `COC(=O)C1=Nc2ccc(F)cc2/C1=C\c1sc(Nc2ccc(O)cc2)nc1O`, the growth in experiment [1] is 73.4%; in experiment [2] it was 78.2%; in experiment [3] it was 96.7%; in experiment [4], 64.3%; in experiment [5] it was 102%; in [6] it was 42.7%. The growth in [7] is 47.4%; in [8] it was 99%; in [9], 66.1%; in [10], 101%; in [11] it was 93.9%; in experiment [12] it was 23.2%. The growth is 45.9% in experiment [13]; 76.7% in experiment [14]; 43.6% in [15]; 59.8% in experiment [16]; 61% in experiment [17]; 55.4% in [18]. In addition, the growth was 72.2% in [19] and 49% in experiment [20].
For the molecule `Cc1cccc(NC(=O)CSc2nc3ccc([N+](=O)[O-])cc3[nH]2)c1`, the growth in experiment [1] was 69.7%; in experiment [2], 71%; in [3], 97.2%; in experiment [4] it was 115%; in experiment [5], 84.7%; in [6] it was 21%. Moreover, the growth in experiment [7] is 61%; in [8] it was 82.7%; in [9], 84.8%; in [10], 90.1%; in experiment [11], 85%; in experiment [12], 66.5%. The growth in experiment [13] is 62.2%; in experiment [14], 97.3%; in experiment [15], 89%; in [16], 87.8%; in experiment [17], 62.7%; in experiment [18], 87.1%. The values for the growth in [19] and in [20] were 70.9% and 79.9%, respectively.
`COc1cc(Nc2c3ccc(Cl)cc3nc3ccc(OC)cc23)c2ncccc2c1`: the growth in experiment [1] is 50%; in experiment [2] it was 62.1%; in experiment [3], 47.9%; in experiment [4], 50.1%; in [5] it was 21%; in experiment [6] it was -0.879% (active). For the same molecule, the growth is 49.7% in [7]; 34.3% in experiment [8]; 60.4% in experiment [9]; 59.6% in [10]; 39.4% in [11]; 53.2% in [12]. In addition, the growth was 32.1% in experiment [13]; 34% in [14]; 45.5% in [15]; 43.3% in experiment [16]; 46.2% in [17]; 45% in experiment [18]. In addition, the figures for the growth in experiment [19] and in experiment [20] were 59.6% and 49.5%, respectively.
Consider `Cc1nc2sc(C(=O)Nc3cccc(Cl)c3)c(N)c2cc1C(O)c1ccccc1` (stereo not given), for which the growth in experiment [1] is 32%; in experiment [2], 54.1%; in experiment [3], 60.2%; in [4], 45.3%; in experiment [5] it was 6.05% (active); in [6] it was 77.2%. Also, the growth is 3.93% (active) in [7]; 21.1% in experiment [8]; 36.8% in [9]; 20.8% in experiment [10]; 19.7% in [11]; 6.94% (active) in [12]. Moreover, the growth was 49.7% in [13]; 22.3% in experiment [14]; 27.7% in [15]; 42.3% in experiment [16]; 28.8% in experiment [17]; -3.45% (active) in experiment [18]. Besides, the growth in [19] is 35%; in experiment [20] it was 15%.
In the case of `Cc1ccc(-c2csc(NC(=O)N3CCN(c4cc5c(cc4F)c(=O)c(C(=O)O)cn5C4CC4)CC3)n2)cc1`, the growth in experiment [1] was 4.84% (active); in [2] it was 14.5%; in [3], 9.12% (active); in experiment [4], 12.6%; in experiment [5], 19.6%; in experiment [6], -12.6% (active). The growth is -5.07% (active) in experiment [7]; 11.1% in experiment [8]; 28.9% in experiment [9]; 11.9% in experiment [10]; 16.3% in [11]; 17.1% in experiment [12]. The growth in [13] was -3.8% (active); in experiment [14], 17.5%; in [15], 26.6%; in experiment [16], 24.3%; in experiment [17], 4.88% (active); in [18] it was 26.7%. Further, the values for the growth in experiment [19] and in [20] were -4.73% (active) and 20%, respectively.
